Experiment [1] is described as follows: qHTS assay to identify aromatase inhibitors - cell viability counter screen (AID 743084).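 Note: cells stimulated with testosterone during compound exposure; nearly all actives have a fitted effect of over 55% in size.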
For experiment [2], the target named is Aryl hydrocarbon receptor (Homo sapiens) (UniProt P35869). Description: qHTS assay to identify small molecule that activate the aryl hydrocarbon receptor (AhR) signaling pathway (AID 743085).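 Note: HG2L7.5c1 human HepG2 liver cells with stably integrated DRE-driven firefly reporter; series mostly up to about 70 µM; nearly all actives have a fitted effect of over 15% in size.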 In a few lines: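 Cell line HG2L7.5c1 (human hepatoma, 20× DRE-luc). Plated, 5 h 37C, compound/DMSO added, 24 h 37C. CellTiter-Fluor 30 min 37C → fluorescence; then ONE-Glo 30 min RT → luminescence.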

Experiment [3] is described as follows: qHTS assay to identify small molecule that activate the aryl hydrocarbon receptor (AhR) signaling pathway - cell viability counter screen (AID 743086).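 Note: HepG2 liver cells carrying the AhR DRE luciferase reporter; series mostly up to about 70 µM; nearly all actives have a fitted effect of over 45% in size.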 In a few lines:
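HepG2-AhR-luc (HG2L7.5c1) cells, 4000/well, treated 24 h at 37 C with compound; viability measured as CellTiter-Fluor fluorescence after 30 min in the same wells as the luciferase read.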
(Quantitative high-throughput screening tests each substance at several concentrations.)

Experiment [4] addresses Peroxisome proliferator-activated receptor gamma (Homo sapiens) (UniProt P37231). Description: qHTS assay to identify small molecule agonists of the peroxisome proliferator-activated receptor gamma (PPARg) signaling pathway (AID 743094; active = well fitted activation curve with a large enough effect in the signal ratio in the repeat runs, not every such curve was filed as active; the % refers to the signal ratio). The gist of the method:
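Cell-based bla reporter, HEK293H background, PPARg-driven UAS. Pre-incubation 5 h, 37C, 5% CO2. Compound 17 h, 37C. Substrate 1 h RT; fluorescence.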

The target is the same in experiment [5]. Description: qHTS assay to identify small molecule antagonists of the peroxisome proliferator-activated receptor gamma (PPARg) signaling pathway (AID 743191; calls by dose curve; note: series mostly up to about 63 µM; nearly all actives have a fitted effect of over 30% in size). In a few lines:
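GeneBLAzer PPARg UAS-bla HEK293H cells, 5 h post-plating, exposed to compounds 17 h at 37C. LiveBLAzer B/G FRET substrate added for 1 h at room temperature; beta-lactamase reporter read by fluorescence intensity.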

Experiment [6] is described as follows: qHTS assay to identify small molecule antagonists of the peroxisome proliferator-activated receptor gamma (PPARg) signaling pathway - cell viability counter screen (AID 743194). Note: nearly all actives have a fitted effect of over 55% in size. In a few lines:
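Cytotoxicity counter screen in PPARg-bla HEK293H cells, same wells as reporter assay. Compounds plus 50 nM rosiglitazone (final) for 17 h at 37 C, then viability read by CellTiter-Glo luminescence.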

Experiment [7] can be described thus: qHTS assay for small molecule agonists of the antioxidant response element (ARE) signaling pathway (AID 743202; active = well fitted activation curve with a large enough effect in the signal ratio in the repeat runs, not every such curve was filed as active; the % refers to the signal ratio; note: potency is the fitted concentration of half-maximal effect). The gist of the method:
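HepG2 ARE-bla cells; 16 h treatment at 37 C; FRET-based beta-lactamase fluorescence read after 2 h substrate incubation at room temperature.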

A short description of experiment [8]: qHTS assay for small molecule agonists of the antioxidant response element (ARE) signaling pathway - cell viability counter screen (AID 743203; calls by dose curve; note: nearly all actives have a fitted effect of over 55% in size). The gist of the method:
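Measured in the same wells as the beta-lactamase ARE reporter, this read-out is CellTiter-Glo luminescence from HepG2 ARE-bla cells given compounds for 16 hrs.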

The nature of experiment [9]: qHTS assay for small molecule activators of the heat shock response signaling pathway - cell viability counter screen (AID 743209). Note: nearly all actives have a fitted effect of over 50% in size. The gist of the method:
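Same-well multiplex: after 2.5 h room-temperature incubation with LiveBLAzer B/G substrate and fluorescence reading, CellTiter-Glo reagent was added to HSE-bla HeLa cells that had received compound for 5 h at 37 C; luminescence read after 30 min.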

The nature of experiment [10]: qHTS assay for small molecule activators of the heat shock response signaling pathway (AID 743210; active = well fitted activation curve with a large enough effect in the signal ratio in the repeat runs, with a control signal flat, not every such curve was filed as active; the % refers to the signal ratio;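 note: HeLa cells with beta-lactamase reporter driven by heat shock elements; series mostly up to about 63 µM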). The gist of the method:
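Following overnight attachment, HSE-bla HeLa cells received test compounds for 5 h at 37 C; beta-lactamase activity was then detected via FRET substrate fluorescence.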

The target in experiment [11] is Peroxisome proliferator-activated receptor delta (Homo sapiens) (UniProt Q03181). Description: qHTS assay to identify small molecule agonists of the peroxisome proliferator-activated receptor delta (PPARd) signaling pathway (AID 743212; calls by dose curve). The gist of the method: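 Tox21 library screened in GeneBLAzer PPARd UAS-bla HEK293H cells. After compound treatment at 37 C, a FRET-based beta-lactamase substrate was applied for 2 h and fluorescence recorded.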

The nature of experiment [12]: qHTS assay to identify small molecule antagonists of the peroxisome proliferator-activated receptor delta (PPARd) signaling pathway - cell viability counter screen (AID 743213). Note: nearly all actives have a fitted effect of over 50% in size. In a few lines: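 PPARd-bla HEK293H cells (3000/well) got compound plus 300 nM L165041 agonist for 17 h at 37 C. Viability in the same wells came from CellTiter-Glo luminescence after 30 min at room temperature.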

Experiment [13] can be described thus: qHTS assay to identify small molecule agonists of the farnesoid-X-receptor (FXR) signaling pathway - cell viability counter screen (AID 743218). Note: nearly all actives have a fitted effect of over 45% in size. In a few lines: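 Readout: CellTiter-Glo luminescence, 30 min RT, multiplexed after the FXR-bla FRET reading. HEK 293T FXR-UAS-bla cells received compound 5 h post-plating and were incubated 16 h at 37 C.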
Experiment [14] can be described thus: qHTS assay to identify small molecule antagonists of the farnesoid-X-receptor (FXR) signaling pathway - cell viability counter screen (AID 743221; active = well fitted cell-killing curve with a large enough effect in the repeat runs, not every such curve was filed as active; note: nearly all actives have a fitted effect of over 50% in size). The gist of the method:
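Luminescence from CellTiter-Glo measures cytotoxicity in GeneBLAzer FXR-UAS-bla HEK 293T cells. Cells were exposed to compounds with 50 uM chenodeoxycholic acid (final) for 16 h at 37 C, in wells also used for the reporter readout.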

Experiment [15] addresses Vitamin D3 receptor (Homo sapiens) (UniProt P11473). Description: qHTS assay to identify small molecule agonists of the vitamin D receptor (VDR) signaling pathway (AID 743222; calls by dose curve). In a few lines: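 Following 4 h attachment at 37C, VDR-bla cells (2,000 per well) received DMSO-dissolved compounds or controls. After 16 h incubation, LiveBLAzer B/G FRET substrate was added and fluorescence read 2 h later at room temperature.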

Experiment [16] shares this target. Description: qHTS assay to identify small molecule antagonists of the vitamin D receptor (VDR) signaling pathway (AID 743223; active = well fitted inhibition curve with a large enough effect in the signal ratio in the repeat runs, not every such curve was filed as active; the % refers to the signal ratio). The gist of the method: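 Antagonist mode uses 1alpha,25-dihydroxyvitamin D3 at 3 nM final as stimulus. VDR-bla cells receive compounds in DMSO, incubate 16 h at 37C, then a beta-lactamase FRET substrate for 2 h at room temperature before fluorescence measurement.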

Experiment [17] is described as follows: qHTS assay to identify small molecule agonists of the peroxisome proliferator-activated receptor delta (PPARd) signaling pathway - cell viability counter screen (AID 743211). Note: nearly all actives have a fitted effect of over 55% in size. The gist of the method:
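HEK293H PPARd-bla, 3000 cells/well; 5 h preincubation 37C/5% CO2; cpd in DMSO, 17 h 37C; B/G FRET substrate 2 h RT; CellTiter-Glo 30 min RT, luminescence.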

The target of experiment [18] is Peroxisome proliferator-activated receptor delta (Homo sapiens) (UniProt Q03181). The experiment is described as follows: qHTS assay to identify small molecule antagonists of the peroxisome proliferator-activated receptor delta (PPARd) signaling pathway (AID 743215; active = well fitted inhibition curve with a large enough effect in the signal ratio in the repeat runs, not every such curve was filed as active; the % refers to the signal ratio;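 note: cells stimulated with agonist L165041 at 300 nM final during compound exposure; series mostly up to about 62 µM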). In a few lines: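 Fluorescence from cleaved LiveBLAzer B/G FRET substrate (2 h, room temperature) reports PPARd-driven beta-lactamase in HEK293H UAS-bla cells. Cells had been treated 17 h at 37 C with compound plus 300 nM final L165041.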

In experiment [19] the target is Bile acid receptor (Homo sapiens) (UniProt Q96RI1). Description: qHTS assay to identify small molecule antagonists of the farnesoid-X-receptor (FXR) signaling pathway (AID 743217; active = well fitted inhibition curve with a large enough effect in the signal ratio in the repeat runs, not every such curve was filed as active; the % refers to the signal ratio). The gist of the method: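 FRET fluorescence after 2 h room-temperature LiveBLAzer loading gives the readout. Prior step: FXR-bla HEK 293T cells, seeded and incubated 5 h, received test compounds plus 50 uM final CDCA for 16 h at 37 °C.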

Experiment [20] shares this target. Description: qHTS assay to identify small molecule agonists of the farnesoid-X-receptor (FXR) signaling pathway (AID 743220; active = well fitted activation curve with a large enough effect in the signal ratio in the repeat runs, not every such curve was filed as active; the % refers to the signal ratio). In a few lines:
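FXR-UAS-bla HEK 293T cells carrying a UAS-driven beta-lactamase reporter were plated for 5 h at 37C/5% CO2, then exposed to DMSO-dissolved Tox21 10K compounds for 16 h at 37C. A LiveBLAzer B/G FRET substrate was loaded for 2 h at room temperature before fluorescence reading.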

Results filed as inconclusive are left out. Calls of active or inactive are those of the source. Unless noted, calls come from the whole dose curve; as a rule, active = well fitted curve in the direction sought with a large enough effect in the repeat runs; inconclusive = weak or mixed curves; inactive = no such curve, though single readings can be large; an effect the other way counts as inactive or inconclusive.

Sequence of Bile acid receptor (Homo sapiens) (Q96RI1 whole entry, looked up): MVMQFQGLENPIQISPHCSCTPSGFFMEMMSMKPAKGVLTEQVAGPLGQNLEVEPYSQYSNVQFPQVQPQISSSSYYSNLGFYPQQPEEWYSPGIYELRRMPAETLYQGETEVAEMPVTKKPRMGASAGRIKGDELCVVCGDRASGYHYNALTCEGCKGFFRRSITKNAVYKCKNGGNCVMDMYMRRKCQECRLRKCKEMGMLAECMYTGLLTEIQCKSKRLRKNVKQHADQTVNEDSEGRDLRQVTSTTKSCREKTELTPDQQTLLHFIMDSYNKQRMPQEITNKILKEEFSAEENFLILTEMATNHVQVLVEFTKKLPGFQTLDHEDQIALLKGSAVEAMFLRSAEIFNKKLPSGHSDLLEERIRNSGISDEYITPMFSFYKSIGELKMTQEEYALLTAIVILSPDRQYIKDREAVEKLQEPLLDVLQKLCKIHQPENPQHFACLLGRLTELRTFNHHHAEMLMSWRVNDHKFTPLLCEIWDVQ
Sequence of Peroxisome proliferator-activated receptor delta (Homo sapiens) (Q03181 whole entry, looked up): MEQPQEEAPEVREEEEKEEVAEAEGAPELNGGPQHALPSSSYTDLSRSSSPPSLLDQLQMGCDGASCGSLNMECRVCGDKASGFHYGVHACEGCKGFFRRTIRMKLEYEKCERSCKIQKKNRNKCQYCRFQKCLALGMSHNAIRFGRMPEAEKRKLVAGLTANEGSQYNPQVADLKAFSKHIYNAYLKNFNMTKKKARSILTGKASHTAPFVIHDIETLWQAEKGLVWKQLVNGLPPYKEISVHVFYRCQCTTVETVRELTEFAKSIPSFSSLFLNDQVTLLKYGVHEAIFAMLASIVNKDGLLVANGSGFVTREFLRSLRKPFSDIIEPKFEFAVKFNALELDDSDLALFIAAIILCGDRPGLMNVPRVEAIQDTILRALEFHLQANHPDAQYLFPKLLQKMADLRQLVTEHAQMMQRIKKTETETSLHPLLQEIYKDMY
Sequence of Peroxisome proliferator-activated receptor gamma (Homo sapiens) (P37231 whole entry, looked up): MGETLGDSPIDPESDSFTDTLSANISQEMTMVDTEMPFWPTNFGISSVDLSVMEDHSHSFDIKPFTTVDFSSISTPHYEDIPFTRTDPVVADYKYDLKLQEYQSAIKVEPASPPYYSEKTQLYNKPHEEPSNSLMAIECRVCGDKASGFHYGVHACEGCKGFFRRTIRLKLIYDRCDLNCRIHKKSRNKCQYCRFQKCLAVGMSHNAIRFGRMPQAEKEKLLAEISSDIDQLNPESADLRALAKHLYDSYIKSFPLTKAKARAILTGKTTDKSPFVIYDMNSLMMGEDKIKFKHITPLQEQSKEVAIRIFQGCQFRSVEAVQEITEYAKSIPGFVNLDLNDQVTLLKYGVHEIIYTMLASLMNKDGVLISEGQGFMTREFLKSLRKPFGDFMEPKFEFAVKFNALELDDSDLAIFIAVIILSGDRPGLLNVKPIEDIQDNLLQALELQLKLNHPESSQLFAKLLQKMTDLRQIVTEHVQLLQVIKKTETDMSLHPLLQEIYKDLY
Sequence of Vitamin D3 receptor (Homo sapiens) (P11473 whole entry, looked up): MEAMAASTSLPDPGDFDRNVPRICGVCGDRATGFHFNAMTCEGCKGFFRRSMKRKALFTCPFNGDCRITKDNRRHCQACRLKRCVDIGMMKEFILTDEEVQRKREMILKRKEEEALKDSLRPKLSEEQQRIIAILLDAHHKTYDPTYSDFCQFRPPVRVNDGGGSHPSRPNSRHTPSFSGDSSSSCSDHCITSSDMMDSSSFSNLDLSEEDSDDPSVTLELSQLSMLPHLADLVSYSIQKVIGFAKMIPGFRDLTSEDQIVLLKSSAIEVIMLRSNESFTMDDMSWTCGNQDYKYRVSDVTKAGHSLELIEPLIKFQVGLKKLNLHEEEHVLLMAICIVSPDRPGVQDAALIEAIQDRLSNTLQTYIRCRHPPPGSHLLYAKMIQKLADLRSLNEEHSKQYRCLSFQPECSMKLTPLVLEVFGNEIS
Sequence of Aryl hydrocarbon receptor (Homo sapiens) (P35869 whole entry, looked up): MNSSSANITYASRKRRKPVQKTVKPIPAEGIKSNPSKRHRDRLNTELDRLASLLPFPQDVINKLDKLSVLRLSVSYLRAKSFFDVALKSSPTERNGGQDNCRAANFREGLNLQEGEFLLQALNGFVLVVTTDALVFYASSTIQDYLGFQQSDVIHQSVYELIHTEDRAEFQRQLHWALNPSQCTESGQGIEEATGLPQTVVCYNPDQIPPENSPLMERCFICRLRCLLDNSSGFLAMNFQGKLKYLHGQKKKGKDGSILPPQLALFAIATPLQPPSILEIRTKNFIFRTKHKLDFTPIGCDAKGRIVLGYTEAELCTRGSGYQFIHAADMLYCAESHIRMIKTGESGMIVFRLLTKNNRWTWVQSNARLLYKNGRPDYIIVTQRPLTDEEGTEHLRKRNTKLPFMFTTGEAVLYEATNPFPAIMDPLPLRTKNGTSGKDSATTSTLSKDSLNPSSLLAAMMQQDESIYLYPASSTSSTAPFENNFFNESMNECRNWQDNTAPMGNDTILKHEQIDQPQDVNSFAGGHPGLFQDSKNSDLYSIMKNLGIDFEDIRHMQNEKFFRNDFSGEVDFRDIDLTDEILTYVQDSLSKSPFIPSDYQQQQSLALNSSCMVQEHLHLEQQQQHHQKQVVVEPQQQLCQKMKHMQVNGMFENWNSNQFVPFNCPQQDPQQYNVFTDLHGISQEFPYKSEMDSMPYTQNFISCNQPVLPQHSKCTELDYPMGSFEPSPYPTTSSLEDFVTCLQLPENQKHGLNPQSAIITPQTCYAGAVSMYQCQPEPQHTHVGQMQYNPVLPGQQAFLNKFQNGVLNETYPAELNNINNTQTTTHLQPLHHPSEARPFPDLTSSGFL

`Cc1ccc(S(=O)(=O)N=C=O)cc1`: the Potency result in experiment [1], in experiment [2], in experiment [3], in [7], in [8] and in experiment [11] was “inactive” throughout. In addition, the compound was called inactive in experiment [4], in experiment [5], in [6], in experiment [9], in [10] and in experiment [12]. Besides, the result in experiment [13], in [14], in experiment [15] and in experiment [16] was inactive.

Take `C=CC(=O)OCCC(=O)O`: the Potency result in experiment [1], in experiment [2], in experiment [3] and in experiment [8] was “inactive” in each case. For the same compound, the result in experiment [4], in experiment [5], in experiment [6], in experiment [9], in [10] and in [17] was inactive. Moreover, the outcome in experiment [12], in experiment [13], in experiment [14], in experiment [15] and in experiment [16] was inactive. Also, in experiment [7], the Potency is 9.69 µM (active).

Turning to `OCc1ccccc1`, the Potency entry in experiment [1], in experiment [2], in experiment [3], in experiment [7] and in [8] was “inactive” in each case. The outcome in experiment [4], in experiment [5], in [6], in experiment [9], in experiment [10] and in experiment [17] was inactive. In addition, the result in experiment [12], in [14], in [15] and in experiment [16] was inactive.

As for `CCNC(=S)NCC`, the Potency entry in experiment [1], in experiment [2], in experiment [3], in [7], in experiment [8] and in [11] was “inactive” in each case. For the same compound, the call in [4], in experiment [5], in experiment [6], in experiment [9], in experiment [10] and in [12] was inactive. Moreover, the compound was classed as inactive in [13], in [14], in experiment [15] and in [16].

On to `CC(CCO)CC(C)(C)C` (configuration not stated), for which the Potency result in experiment [1], in experiment [2], in experiment [3], in [7] and in [8] was “inactive” in each case. Further, the outcome in experiment [4], in experiment [5], in experiment [6], in experiment [9], in experiment [10] and in [12] was inactive. Also, the compound was called inactive in [13], in [14] and in experiment [15].

For the compound `NCCNCCN`, the Potency entry in experiment [1], in experiment [2], in [3], in [7], in [8] and in [11] was “inactive” each time. The outcome in [4], in experiment [5], in [6], in [9], in experiment [10] and in experiment [17] was inactive. Moreover, the compound was classed as inactive in [12], in experiment [18], in [14], in experiment [15] and in experiment [16].

In the case of `CCNc1cccc(C)c1`, the Potency entry in experiment [1], in [2], in experiment [3], in experiment [7], in experiment [8] and in experiment [11] was “inactive” in each case. The call in experiment [4], in experiment [5], in [9], in experiment [10], in [17] and in [12] was inactive. In addition, the result in experiment [18], in [14], in experiment [15] and in [16] was inactive.

For the compound `CCOC(=O)n1ccn(C)c1=S`, the Potency entry in [1], in experiment [2], in experiment [3], in experiment [7], in experiment [8] and in experiment [11] was “inactive” throughout. In addition, the compound was called inactive in experiment [4], in experiment [5], in experiment [6], in experiment [9], in experiment [10] and in experiment [12]. In addition, the result in experiment [19], in experiment [13], in [20] and in experiment [14] was inactive.

With `NC(=S)NNC(N)=S`, the Potency result in experiment [1], in experiment [2], in experiment [3], in [7], in experiment [8] and in [11] was “inactive” each time. Moreover, the outcome in [4], in experiment [5], in [6], in experiment [9], in [10] and in [17] was inactive. Further, the result in experiment [12], in [19], in experiment [20] and in experiment [14] was inactive.
